# LYPLA1 inh = LYPLA1 (human) inhibition in PME1 counter-screen | O75608 | recombinant LYPLA1, FP-Rh probe fluorescence polarization | inhibition, % at 5.9 µM | hit rate 0.16% among 320,000;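 active = inhibition above the mean of all tested compounds plus 3 SD, set per campaign, cut at about 14% in these data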;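 note: inhibitors block serine hydrolase probe labeling of LYPLA1 so polarization falls; 0% = enzyme with DMSO and 100% = wells lacking LYPLA1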
# LYPLA2 counter = LYPLA2 (human) inhibition in PME1 counter-screen; recombinant LYPLA2, FP-Rh probe fluorescence polarization; inhibition, % at 5.9 µM; hit rate 0.38% among 320,000; AID 2177;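 active = inhibition above the screen-wide mean plus 3 SD, limit set per campaign, cut at about 26% in these data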;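 note: 0% = LYPLA2 with DMSO and 100% = wells lacking LYPLA2 enzyme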
# PAFAH1B3 FP inh = blocks human PAF acetylhydrolase 1B catalytic subunit 3; Q15102; recombinant PAFAH1B3, FP-rhodamine probe, fluorescence polarization; inhibition, % at 3.39 µM; hit rate 0.28% among 340,000; AID 492972;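 active = inhibition above the screen-wide average of all tested compounds plus 3 SD, cut at about 25% in these data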;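 note: 0% = enzyme with DMSO only and 100% = wells lacking PAFAH1B3 protein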
# Target sequence (Q15102 whole entry, looked up): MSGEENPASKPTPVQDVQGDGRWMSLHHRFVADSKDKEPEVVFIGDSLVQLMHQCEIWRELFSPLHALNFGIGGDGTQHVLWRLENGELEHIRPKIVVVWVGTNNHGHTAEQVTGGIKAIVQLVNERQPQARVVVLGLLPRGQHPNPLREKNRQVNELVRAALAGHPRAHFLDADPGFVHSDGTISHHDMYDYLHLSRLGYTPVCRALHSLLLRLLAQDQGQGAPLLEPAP
# PAFAH2 inh = inhibitors of human PAFAH2 | Q99487 | recombinant PAFAH2, FP-rhodamine activity probe, fluorescence polarization | inhibition, % at 3.39 µM | hit rate 0.99% among 340,000 | AID 492956;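 active = inhibition above the mean over all tested compounds plus 3 SD, cut at about 30% in these data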;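 note: inhibitors block probe labeling of enzyme so polarization drops; 0% = enzyme with DMSO and 100% = wells lacking PAFAH2 protein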
# pPAFAH FP inh = pPAFAH (human) enzyme inhibition; Q13093; recombinant pPAFAH, FP-rhodamine probe fluorescence polarization; inhibition, % at 3.39 µM; hit rate 1.5% among 330,000;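 active = inhibition above the mean inhibition across the screen plus 3 SD, cut at about 25% in these data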;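 note: inhibitors block binding of the rhodamine activity-based probe so polarization drops; 0% = enzyme with DMSO and 100% = wells lacking pPAFAH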
# PAFAH1B2 inh = PAFAH1B2 (human) inhibition; P68402; recombinant PAFAH1B2, FP-rhodamine activity probe, fluorescence polarization; inhibition, % at 3.39 µM; hit rate 1.2% among 340,000;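 active = inhibition above the mean of all tested compounds plus 3 SD, cut at about 24% in these data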;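 note: 0% = enzyme with DMSO and 100% = wells lacking PAFAH1B2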
# PAFAH2 confirm = PAFAH2 (human) inhibition, confirmed. AID 493030. recombinant PAFAH2, FP-rhodamine activity probe, fluorescence polarization. inhibition, % at 3.39 µM. hit rate 65% among 2,300. shares compounds with PAFAH2 inh;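 active = mean inhibition over three repeats above a set limit taken from the earlier primary screen, cut at about 30% in these data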;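 note: inhibitor blocks binding of rhodamine activity probe so polarization falls; 0% = enzyme with DMSO and 100% = wells lacking PAFAH2 protein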
# PAFAH1B3 conf FP = PAFAH1B3 (human) inhibition, confirmed | shares compounds with PAFAH1B3 FP inh | recombinant PAFAH1B3, FP-Rh activity-based probe, fluorescence polarization | inhibition, % at 3.39 µM | hit rate 30% among 390 | AID 493032;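 active = average inhibition over triplicate runs above the hit cutoff set in the earlier primary screen, cut at about 25% in these data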;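 note: 0% = enzyme with DMSO and 100% = wells lacking PAFAH1B3 protein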
# The depositor's hits bear a star; · = not tested or not shown. Most compounds without a hit are left out; they make up all but 2.9% or so of the library.
SMILES,LYPLA1 inh,LYPLA2 counter,PAFAH1B3 FP inh,PAFAH2 inh,pPAFAH FP inh,PAFAH1B2 inh,PAFAH2 confirm,others
O=P(Oc1ccccc1)(Oc1ccccc1)C(O)c1ccccc1 (stereo not given),0,8,4,30*,3,2,16,
Cc1ccc(C)c(-n2c(C)nc3ccccc3c2=O)c1,-2,-1,·,·,5,·,·,
Cc1ccc(-c2nn(Cc3ccccc3)cc2C(=O)O)cc1,-1,2,-1,-8,3,3,·,
COc1ccc(N2C(=O)NC(=O)/C(=C/c3ccc4c(c3)Cc3ccccc3-4)C2=O)cc1,-2,-1,·,·,14,·,·,
COc1ccc2c(CN3CC=C(c4ccccc4)CC3)cc(=O)oc2c1,-2,-3,8,0,-1,-1,·,
CCc1ccc2c(CN3CC=C(c4ccccc4)CC3)cc(=O)oc2c1,-7,-2,27*,-3,2,2,·,PAFAH1B3 conf FP=6
Cc1cc(/C=C2/C(=O)NC(=O)N(Cc3ccco3)C2=O)c(C)n1-c1ccccc1O,-5,-9,8,32*,11,5,26,
O=C1NC(=O)N(C2CCCCC2)C(=O)C1C1c2ccccc2C(=O)N1Cc1ccccc1 (stereo not given),3,1,-5,45*,4,17,41*,
Cc1cc(=O)oc2cc(OCC(=O)N3CCN(C(C)c4ccccc4)CC3)c(Cl)cc12 (stereo not given),-1,0,-4,-4,-4,5,·,
Oc1cccc2nc3ccccc3nc12,-1,-23,35*,14,12,2,·,PAFAH1B3 conf FP=10
CN1C(=O)C(=Cc2ccc(-c3cccc(Cl)c3)o2)C(=O)N(C)C1=O,2,-3,·,·,12,·,·,
N#CCCCCC#N,·,·,13,1,2,-1,·,
CCOc1ccc(N2C(=O)/C(=C/c3ccco3)C(=O)NC2=S)cc1,-6,-13,25,94*,16,22,63*,
CCCCn1c(NS(=O)(=O)c2ccccc2)c(C(=O)OCC)c2nc3ccccc3nc21,-1,6,51*,14,18,24,·,PAFAH1B3 conf FP=5
COc1cc2c(cc1O)[C@@H]1Cc3ccc(OC)c(O)c3CN1CC2,2,8,37*,6,0,8,·,PAFAH1B3 conf FP=11
CC1CCN(C(=O)COC(=O)c2cn(C)c3ccccc23)CC1,-2,6,1,-4,-3,5,·,
O=C(N/N=C/C1C(=O)NC(=S)N(c2ccccc2)C1=O)c1cc(Br)c(O)c(Br)c1 (stereo not given),-3,-5,8,37*,24,20,27,
CCCCn1c(C)c(C(=O)OCC)c2c(CN3CCOCC3)c(O)ccc21,3,3,-1,-8,4,10,·,
CCC(C)NC(=O)c1c(N)n(CCCOC)c2nc3ccccc3nc12 (stereo not given),0,4,62*,9,18,18,·,PAFAH1B3 conf FP=19
Cc1cccc(N2C(=O)NC(=O)/C(=C\c3ccc4c(c3)CCCN4Cc3ccccc3)C2=O)c1,-5,-3,-19,33*,11,0,37*,
CN1C(=O)NC(=O)/C(=C/c2ccc([N+](=O)[O-])o2)C1=O,1,-2,·,·,12,·,·,

# High-throughput results (PubChem)
